{"source": "ChEMBL document CHEMBL3988442", "about": "“University of Dundee, Small-Polar-MMV Screening Library” (2021)", "note": "About 900 (1.7%) of roughly 53,000 compounds showed an effect of 50% or more. This excerpt belongs to a sample that is enriched for strong results."}
{"test_system": "Mycobacterium tuberculosis", "assay": "Cornell - Phenotypic assay to identify agents that inhibit growth of Mycobacterium tuberculosis", "format": "functional", "design": "scale not given: direction of the effect not stated beside the values", "conditions": "10 mM as filed; unlikely as a test dose", "units": {"Percent Effect": "%"}}
{"smiles": "Cc1cnn(CCNCc2nnc(C3CC3)o2)c1", "Percent Effect": -12.52}
{"smiles": "CCS(=O)(=O)CCNc1nc(C2CCCC2)nc2c1cnn2C", "Percent Effect": -9.599}
{"smiles": "CN(C)c1ncc(NS(=O)(=O)c2ccc(OC(F)(F)F)cc2)cn1", "Percent Effect": 23.91}
{"smiles": "Cc1ccccc1CN1C[C@@H](C(=O)N2CCCCO2)C[C@H]2OCC[C@H]21.O=C(O)C(F)(F)F", "Percent Effect": 19.61}
{"smiles": "CS(=O)(=O)N1CCC(CNc2cc(Cl)ccc2C#N)CC1", "Percent Effect": -6.261}
{"smiles": "CC(=O)N1CCCC(c2nccnc2Nc2nc(C)cc(C)n2)C1", "note": "(centres undefined)", "Percent Effect": -9.848}
{"smiles": "c1ccc2oc(CN3CCCCC3Cn3cncn3)nc2c1", "note": "(centres undefined)", "Percent Effect": 10.3}
{"smiles": "COc1ccc(CNC(=O)CNc2ccccc2OC)cc1", "Percent Effect": 22.93}
{"smiles": "CC(Cn1cc(Cl)cn1)C(=O)Nc1ccc(CN2CCCCCC2)cc1", "note": "(centres undefined)", "Percent Effect": -18.96}
{"smiles": "CNc1nc2c(s1)C(c1cccc(Cl)c1Cl)CC(=O)N2", "note": "(centres undefined)", "Percent Effect": 35.33}
{"smiles": "Cl.O=C1NC2(CCNCC2)CC1c1ccccc1", "note": "(centres undefined)", "Percent Effect": 100.2}
{"smiles": "Cc1cccc2c1CCN(c1cc(N3CCCC3CO)ncn1)C2", "note": "(centres undefined)", "Percent Effect": 67.12}
{"smiles": "NC(CC1CCCC1)c1ccc(Oc2ccccc2)cc1", "note": "(centres undefined)", "Percent Effect": 105}
{"smiles": "COCCN1CCC(c2cncc(N(C)C)n2)CC1", "Percent Effect": -17.24}
{"smiles": "COCCCN(Cc1ccncc1)c1ncc(C#N)cc1Cl", "Percent Effect": 15.37}
{"smiles": "Fc1cnc(N2CCO[C@H]3[C@H](OCC4CCOCC4)CC[C@@H]32)nc1.O=C(O)C(F)(F)F", "Percent Effect": -12.23}
{"smiles": "Cc1nn(C)cc1-c1cc(C(=O)NCC(C)(C)c2ccccc2F)n[nH]1", "Percent Effect": -16.11}
{"smiles": "CC(C)N(C)Cc1n[nH]c2c1CCN(C(=O)c1ccc[nH]1)C2.O=C(O)C(F)(F)F", "Percent Effect": -20.42}
{"smiles": "O=C(NCCC(=O)N1CCCC1)c1ccc(SCc2cccnc2)cc1", "Percent Effect": 35.93}
{"smiles": "COCC(=O)N1CCCC(C(=O)N(C)CCn2ccnc2C)C1", "note": "(centres undefined)", "Percent Effect": -64.71}
{"smiles": "Cc1cc(-c2cnc(N3CCCC3)nc2C(C)C)on1", "Percent Effect": -0.9341}
{"smiles": "Fc1ccccc1CN1CCC[C@H](Cn2nnc(-c3cccs3)n2)C1", "Percent Effect": 35.5}
{"smiles": "O=C(NCC(Cc1cccc(F)c1)N1CCCC1=O)c1ccc(=O)[nH]n1", "note": "(centres undefined)", "Percent Effect": 14.14}
{"smiles": "c1ccc(-c2cc(CN3C[C@@H]4CC[C@H](C3)N(CC3CC3)C4)on2)cc1", "Percent Effect": 34.91}
{"smiles": "O=C(c1ccc(F)cc1F)N(CC(F)(F)F)C1CCOCC1", "Percent Effect": 37.88}
{"smiles": "Cc1ccc(F)cc1C(=O)N1CCOCC12CCCC2", "Percent Effect": 20.33}
{"smiles": "O=C(O)C(F)(F)F.O=C1COC2(COCCN(Cc3ccsc3)C2)CN1c1ccoc1", "note": "(centres undefined)", "Percent Effect": -47.88}
{"smiles": "COc1cc2nc(NCc3scnc3C)nc(N)c2cc1OC", "Percent Effect": 13.16}
{"smiles": "Cc1nc(C)n(CC(=O)N2CCCC(c3cc4ccccc4cn3)C2)n1", "note": "(centres undefined)", "Percent Effect": -16.13}
{"smiles": "Cc1ccc([C@]2(O)CC[C@H]3CN(Cc4cccc(F)c4F)C[C@H]32)nc1.O=C(O)CC(O)(CC(=O)O)C(=O)O", "Percent Effect": -20.35}
{"smiles": "CC(=O)Nc1ccc(F)c(S(=O)(=O)NC(C)(C)C)c1", "Percent Effect": 40.62}
{"smiles": "O=C(Cc1cccc(O)c1)N1CCCC(O)(CN2CCCC2)CC1", "note": "(centres undefined)", "Percent Effect": -1.621}
{"smiles": "O=C(CCc1cc2n(n1)CCCNC2)NCCS(=O)(=O)N1CCCC1", "Percent Effect": -51.2}
{"smiles": "CCOCC1CCN(C(=O)C(c2ccccc2F)N(C)C)CC1", "note": "(centres undefined)", "Percent Effect": 28.27}
{"smiles": "CC(C)c1nc2oc(C(=O)N3CCOCC3)c(N)c2c2c1CCCC2", "Percent Effect": 5.641}
{"smiles": "CCOc1cccc2c1OCC(=O)N(c1ccc3c(c1)OCO3)C2", "Percent Effect": -8.978}
{"smiles": "Cc1nc(C)c(C(=O)N2CCCC2(C)C(=O)NC2CCCC2)s1", "note": "(centres undefined)", "Percent Effect": -2.69}
{"smiles": "CN1CCC(Nc2ccc(Cl)cc2OCC(F)(F)F)C1=O", "note": "(centres undefined)", "Percent Effect": 4.127}
{"smiles": "CC(=O)NCC(=O)N1Cc2nccn2CC(Cn2cccn2)C1", "note": "(centres undefined)", "Percent Effect": 8.126}
{"smiles": "COc1cc(CNC(=O)c2csc(Br)c2)ccn1", "Percent Effect": 5.577}
{"smiles": "COC(=O)c1ccc(NCc2csc(C)n2)cc1Cl", "Percent Effect": 15.32}
{"smiles": "COC(=O)c1cccn1C1CCN(C(=O)c2ccc(C)[nH]c2=O)CC1", "Percent Effect": -31.25}
{"smiles": "Cc1cc(-c2cnc(NCc3ccc4c(c3)OCO4)nc2C(C)C)on1", "Percent Effect": 24.22}
{"smiles": "CCc1ccc(C(=O)NCCNc2ncccn2)cc1", "Percent Effect": -25.5}
{"smiles": "CN(Cc1ccc(F)cc1)CC1(O)CCN(C(=O)c2ccccn2)C1", "note": "(centres undefined)", "Percent Effect": 17.87}
{"smiles": "CCCc1nnc(N2CC[C@@](O)(C3CCOCC3)[C@H](C)C2)s1", "Percent Effect": -20.29}
{"smiles": "NCCc1cccc(CN2CCN(c3ccccc3)C(=O)C2)c1", "Percent Effect": -23.11}
{"smiles": "CC1c2cccn2CCN1C(=O)CCc1nc(-c2ccccc2)no1", "note": "(centres undefined)", "Percent Effect": 50.68}
{"smiles": "CC(C)c1nn(C)c(N(C)C)c1CNCc1ccnn1C", "Percent Effect": 65.83}
{"smiles": "Cc1nc(CNCc2cccc(OC34CCCN(CC3)C4)c2)n[nH]1", "note": "(centres undefined)", "Percent Effect": 22.09}
{"smiles": "O=S(=O)(Nc1cnc(N2CCOCC2)nc1)c1ccc(C(F)(F)F)cc1", "Percent Effect": 57.68}
{"smiles": "COCC(C)N1CCN(CCc2ccc3c(c2)CCO3)CC1", "note": "(centres undefined)", "Percent Effect": -12.27}
{"smiles": "CC(C)(O)C1CCN(C(=O)Nc2nc(-c3ccccc3)ns2)CC1", "Percent Effect": 105.1}
{"smiles": "CNS(=O)(=O)c1ccc(C(=O)NC2CCOc3ccccc32)o1", "note": "(centres undefined)", "Percent Effect": 7.684}
{"smiles": "Cc1ccc(CSc2ncc(Br)c(C(=O)O)n2)cc1", "Percent Effect": 1.969}
{"smiles": "Cc1nc(C)n(CC2CN(CC(=O)NC3CCCC3)CCO2)n1", "note": "(centres undefined)", "Percent Effect": -1.047}
{"smiles": "COCC[C@]1(O)CCN(Cc2nc(C)cs2)C[C@H]1C", "Percent Effect": -15.54}
{"smiles": "COC(=O)c1cc(OCC2CCC2)cc(C(=O)N[C@H]2CCCC[C@@H]2O)c1", "Percent Effect": 13.96}
{"smiles": "CN(C)CCCNCCC(Cc1ccccc1)C1CCOC(C)(C)C1.O=C(O)C(=O)O", "note": "(centres undefined)", "Percent Effect": 18.5}
{"smiles": "Cc1csc(N2CCN(Cc3cccnc3)CC2C)n1", "note": "(centres undefined)", "Percent Effect": 17.54}
{"smiles": "CC(=O)Nc1cc(C2CC2)nn1-c1nc(C)c(C)c(=O)[nH]1", "Percent Effect": -29.54}
{"smiles": "CC(=O)Nc1cc(-c2cccc(F)c2F)n[nH]1", "Percent Effect": 22.81}
{"smiles": "CN1CCN(C(=O)CCn2nnc3ccccc32)CC(C(N)=O)C1", "note": "(centres undefined)", "Percent Effect": 53.1}
{"smiles": "O=C(CSC1CCCC1)N1CCN(C(=O)C2CC2c2ccccc2)CC1", "note": "(centres undefined)", "Percent Effect": 57.68}
{"smiles": "COc1ccc(NC(=O)N2CCC(c3nnc[nH]3)CC2)cc1C", "Percent Effect": 16.56}
{"smiles": "CCN(Cc1ccc(C(C)C)cc1)C(=O)c1csc(CN(C)C)n1", "Percent Effect": -18.18}
{"smiles": "CCCN1CCC(c2cc(CCOc3ccc(C(F)(F)F)cc3)[nH]n2)C1", "note": "(centres undefined)", "Percent Effect": 74.52}
{"smiles": "COc1cccc(Nc2nc(-c3ccncc3)nc3c2CNCC3)c1.Cl", "Percent Effect": -3.556}
{"smiles": "Cc1cccc(CN2C(=O)C[C@H]3[C@@H]2CCN3Cc2ccc(F)cc2)n1.O=C(O)C(F)(F)F.O=C(O)C(F)(F)F", "Percent Effect": 15.09}
{"smiles": "CC(=O)N1CCC2(CCN(Cc3ccc(Cl)c(C(F)(F)F)c3)CC2)C1", "Percent Effect": 43.5}
{"smiles": "Cc1cc(C)nc(N2CCc3ccc(OC(F)F)cc3C2)n1", "Percent Effect": 108.4}
{"smiles": "O[C@@H]1CN(c2nc3ccccc3s2)CC[C@H]1c1ccc2c(c1)OCO2", "Percent Effect": 18.1}
{"smiles": "CC(C)c1cc(CN2CCC(CC(=O)O)CC2)no1", "Percent Effect": -2.549}
{"smiles": "O=C(N[C@@H]1CCC[C@@H](N2CCCC2)[C@@H]1O)c1cnn2cccnc12", "Percent Effect": -2.756}
{"smiles": "Cc1nnc(N2CC[C@H](OCC3CC3)[C@@H](Cc3ccccc3)C2)s1.O=C(O)C(F)(F)F", "Percent Effect": 73.55}
{"smiles": "Cc1nn(C)cc1C(=O)N1CCC(C(=O)c2nc3ccccc3s2)CC1", "Percent Effect": 26.37}
{"smiles": "CN(Cc1ccsc1)C(=O)Cn1c(CS(C)(=O)=O)nc2ccccc21", "Percent Effect": 17.82}
{"smiles": "Cc1cc(N(C)Cc2ccsc2)n2nc(C)c(C)c2n1", "Percent Effect": 80.58}
{"smiles": "CC(Nc1nc(-c2ccccc2)nc2c1CCNCC2)c1cccnc1", "note": "(centres undefined)", "Percent Effect": 76.64}
{"smiles": "Cc1nccc(CC2COCCN(c3cnccn3)C2)n1", "note": "(centres undefined)", "Percent Effect": -7.582}
{"smiles": "Cc1cc2c(cc1Cl)C=CC1(CCN(CC(=O)N3CCCC3)CC1)O2", "Percent Effect": 63.41}
{"smiles": "CCc1cn[nH]c1C1CCN(c2cc(C)c3cc(OC)ccc3n2)CC1", "Percent Effect": 4.644}
{"smiles": "CC(=O)N1CCC[C@@H](NCc2ccc(F)cc2)[C@@H]1c1ccc(C)s1", "Percent Effect": 1.669}
{"smiles": "CC(=O)NCC1CCN(c2ccnc3ccc(Br)cc23)CC1", "Percent Effect": 9.267}
{"smiles": "CC(C)(O)C1CCCN(C(=O)Nc2nc(-c3ccccc3)ns2)C1", "note": "(centres undefined)", "Percent Effect": 24.52}
{"smiles": "COCCNC(=O)c1ccc2ccc(N3CCN(CC4CC4)CC3)n2c1", "Percent Effect": -16.88}
{"smiles": "CCC(C)NC(=O)CS(=O)(=O)Cc1ccccc1Cl", "note": "(centres undefined)", "Percent Effect": 2.34}
{"smiles": "COCCCN(C)c1nc(-c2ccncc2)nc(C)c1C", "Percent Effect": 79.79}
{"smiles": "CCC(c1ccccc1)S(=O)(=O)CCO", "note": "(centres undefined)", "Percent Effect": -20.37}
{"smiles": "Cc1nc2sccn2c1CN(CCCN(C)C)Cc1ccccn1.O=C(O)CC(O)(CC(=O)O)C(=O)O", "Percent Effect": 51.28}
{"smiles": "COc1cccc([C@@H]2CCN(Cc3cn(C)c4ccccc34)C[C@H]2O)c1", "Percent Effect": -6.919}
{"smiles": "Cc1cccc(CN2C[C@@H]3CN(C(=O)NC(C)C)C[C@@H]3C2=O)n1.O=C(O)C(F)(F)F", "Percent Effect": 25.36}
{"smiles": "O=C(NC1CCCN(Cc2c(F)cccc2F)C1)c1cc[nH]n1", "note": "(centres undefined)", "Percent Effect": -25.78}
{"smiles": "Clc1ccc(CNc2ccc(Cl)cn2)cc1", "Percent Effect": -25.47}
